The source of these data is PubChem BioAssay (Tox21).

Several values for one entry are separate records, joined by “and”; a condition that tells them apart may be missing. Equal values may be shown once. Inconclusive results are not listed. Some compounds were tested as several samples or in several runs, with calls that do not always agree. Activity calls are given as the source filed them. Unless noted, calls come from the whole dose curve.

Assay [1] is described as follows: Nuclear factor erythroid 2-related factor 2/antioxidant responsive element (Nrf2/ARE) small molecule agonists: qHTS cell viability counter screen in human keratinocytes (AID 1919968; active = well fitted curve in the direction sought with a large enough effect in the repeat runs; an effect the other way counts as inactive or inconclusive; note: nearly all actives have a fitted effect of over 55% in size). In outline: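 Stably transfected HaCaT (KeratinoSens), 1,500/well. Test agents in DMSO were applied for 23 h, 37 C/5% CO2. CellTiter-Fluor was incubated 1 h before the fluorescence read.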
A general note: qHTS replaces the single test concentration by a dilution series.

Assay [2] can be described thus: Nuclear factor erythroid 2-related factor 2/antioxidant responsive element (Nrf2/ARE) small molecule agonists: luciferase reporter gene qHTS assay in human keratinocytes (AID 1919969). Note: nearly all actives have a fitted effect of over 35% in size. Note: potency is the fitted concentration of half-maximal effect.
Assay [3] deals with Gonadotropin-releasing hormone receptor (Homo sapiens) (UniProt P30968). The experiment in a line: Human gonadotropin-releasing hormone receptor (GnRHR) small molecule agonists, calcium flux assay in GnRHR-HEK293 cells (AID 1920063). Note: nearly all actives have a fitted effect of over 35% in size. In a few lines: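 Stable human GnRHR HEK293 line. 18 h plating, then calcium dye for 1 h at 37 C. Agonist-mode compound addition from DMSO stocks; fluorescence monitored 3 min.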
Gonadotropin-releasing hormone receptor (Homo sapiens), sequence (P30968 whole entry, looked up): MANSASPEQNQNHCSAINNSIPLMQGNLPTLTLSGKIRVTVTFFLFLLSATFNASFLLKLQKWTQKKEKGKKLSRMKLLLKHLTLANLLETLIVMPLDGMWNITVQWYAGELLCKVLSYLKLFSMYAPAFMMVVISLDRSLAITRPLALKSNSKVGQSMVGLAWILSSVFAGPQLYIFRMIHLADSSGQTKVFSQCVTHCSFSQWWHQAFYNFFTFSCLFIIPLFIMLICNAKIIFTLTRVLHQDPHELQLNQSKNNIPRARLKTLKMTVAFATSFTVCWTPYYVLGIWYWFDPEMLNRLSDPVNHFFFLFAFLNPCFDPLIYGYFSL

The target in assay [4] is KiSS-1 receptor (Homo sapiens) (UniProt Q969F8). The assay can be described thus: Human kisspeptin (KISS1R) small molecule agonists, calcium flux assay in KISS1R-HEK293 cells (AID 1920064; active = well fitted curve in the direction sought with a large enough effect in the repeat runs; an effect the other way counts as inactive or inconclusive). In a few lines:
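After overnight (18 h) culture at 37 C/5% CO2, human KISS1R-HEK293 cells received calcium dye for 1 h, then test compound; emission at 540 nm (excitation 480 nm) was tracked for 3 min.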
For orientation: Calcium assays in cells follow changes in intracellular calcium, usually with a dye or a luminescent sensor.

Assay [5] in a line: G protein-coupled receptor (GPCR) small molecule agonists, calcium flux assay: HEK293 wild type cell line counter screen (AID 1920065). In a few lines: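 Following 18 h incubation at 37 C/5% CO2, plates got calcium dye for 1 h; compounds, ATP or DMSO were then pinned in and fluorescence followed kinetically (480/540 nm).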
The nature of assay [6]: p53 small molecule agonists, cell-based qHTS assay with human liver microsomes (AID 1963577). In a few lines: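 Compounds act here after metabolic activation: human liver microsomes and NADPH, both at 0.5 mg/mL final, were co-added to p53RE-bla cells. Incubation ran 16 h at 37 C, followed by LiveBLAzer detection.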
Assay [7] in a line: p53 small molecule agonists, cell-based qHTS assay with rat liver microsomes (AID 1963578). In outline:
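Read-out is beta-lactamase reporter fluorescence (LiveBLAzer, 2 h, room temperature, dark) in p53RE-bla cells treated 16 h at 37 C with compound, rat liver microsomes and NADPH, both 0.5 mg/mL final.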

A short description of assay [8]: p53 small molecule agonists, cell-based qHTS assay with rat liver microsomes: qHTS cell viability counter screen (AID 1963580). Note: nearly all actives have a fitted effect of over 45% in size. In outline:
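Luminescent ATP readout (CellTiter-Glo, 30 min at room temperature) reports viability of p53RE-bla HCT-116 cells after 16 h at 37 C with test compounds under metabolic activation by rat liver microsomes and NADPH at 0.5 mg/mL final each.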

Assay [9] in a line: p53 small molecule agonists, cell-based qHTS assay: qHTS cell viability counter screen (AID 1963581). Note: nearly all actives have a fitted effect of over 45% in size. In outline:
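qHTS counter screen: 16 h compound exposure at 37 C of p53RE-bla HCT-116 cells (4,000 per well, seeded 5 h prior), cell viability by ATP luminescence.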

In assay [10] the target is 5-hydroxytryptamine receptor 2A (Homo sapiens) (UniProt P28223). The assay can be described thus: 5-hydroxytryptamine receptor 2A (HTR2A) small molecule antagonists, cell-based qHTS assay (AID 1963586). Note: nearly all actives have a fitted effect of over 45% in size. In outline: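 CHO cells stably expressing human HTR2A were plated for 18 h at 37 C, then loaded with calcium dye for 1 h. Compounds were preincubated 5 min at room temperature before DOI (4 nM solution) was added. Kinetic fluorescence was read for 3 min.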
5-hydroxytryptamine receptor 2A (Homo sapiens), sequence (P28223 whole entry, looked up): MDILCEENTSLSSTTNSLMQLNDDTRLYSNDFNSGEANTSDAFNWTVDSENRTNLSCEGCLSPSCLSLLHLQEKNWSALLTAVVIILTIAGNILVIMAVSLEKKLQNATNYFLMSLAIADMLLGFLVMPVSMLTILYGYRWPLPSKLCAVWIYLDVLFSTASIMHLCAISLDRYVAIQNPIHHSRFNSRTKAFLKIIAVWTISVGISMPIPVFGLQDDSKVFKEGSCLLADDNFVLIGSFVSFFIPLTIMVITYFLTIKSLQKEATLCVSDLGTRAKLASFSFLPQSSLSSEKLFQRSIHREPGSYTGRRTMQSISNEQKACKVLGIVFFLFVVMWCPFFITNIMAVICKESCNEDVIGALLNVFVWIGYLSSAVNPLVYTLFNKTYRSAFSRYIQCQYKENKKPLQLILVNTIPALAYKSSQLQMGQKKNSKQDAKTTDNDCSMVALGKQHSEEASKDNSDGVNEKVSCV

For assay [11] the target is unchanged. The experiment in a line: 5-hydroxytryptamine receptor 2A (HTR2A) small molecule agonists, cell-based qHTS assay (AID 1963587). Note: nearly all actives have a fitted effect of over 30% in size. Note: potency is the fitted concentration of half-maximal effect. In outline:
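HTR2A-CHO cells, plated 18 h at 37 C/5% CO2, dye-loaded 1 h at 37 C; compounds in DMSO added by pin tool (agonist mode). Intracellular calcium flux read as kinetic fluorescence on FDSS over 2 min at 1 s intervals.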

The target in assay [12] is Muscarinic acetylcholine receptor M1 (Homo sapiens) (UniProt P11229). The experiment in a line: Cholinergic receptor muscarinic 1 (CHRM1) small molecule antagonists, cell-based qHTS assay (AID 1963588). Note: nearly all actives have a fitted effect of over 40% in size. In a few lines: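 Compounds were tested at 15 concentrations in three independent runs. Dye-loaded CHRM1-CHO cells were exposed 5 min at room temperature before stimulation by acetylcholine added at 50nM. Intracellular calcium was read kinetically on FDSS for 3 min.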
Muscarinic acetylcholine receptor M1 (Homo sapiens), sequence (P11229 whole entry, looked up): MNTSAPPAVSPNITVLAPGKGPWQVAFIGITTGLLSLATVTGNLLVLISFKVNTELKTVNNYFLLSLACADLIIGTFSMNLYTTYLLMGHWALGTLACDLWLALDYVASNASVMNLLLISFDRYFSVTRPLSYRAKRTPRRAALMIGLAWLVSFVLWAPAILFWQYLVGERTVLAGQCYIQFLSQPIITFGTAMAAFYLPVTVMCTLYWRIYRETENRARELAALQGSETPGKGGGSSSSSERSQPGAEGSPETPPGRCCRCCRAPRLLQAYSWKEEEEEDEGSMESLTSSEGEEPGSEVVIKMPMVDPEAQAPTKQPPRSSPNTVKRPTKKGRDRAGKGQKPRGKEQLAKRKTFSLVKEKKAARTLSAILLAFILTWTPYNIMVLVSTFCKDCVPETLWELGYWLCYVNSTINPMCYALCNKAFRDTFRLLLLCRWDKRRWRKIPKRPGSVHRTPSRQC

For assay [13] the target is unchanged. The assay can be described thus: Cholinergic receptor muscarinic 1 (CHRM1) small molecule agonists, cell-based qHTS assay (AID 1963589). Note: nearly all actives have a fitted effect of over 35% in size. In a few lines: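 Kinetic fluorescence (1 s intervals) of calcium-sensitive dye in human M1 CHO cells after compound addition; cells pre-incubated 18 h at 37 C/5% CO2 and dye-loaded 1 h.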
Assay [14] can be described thus: cAMP Responsive Elements (CRE) small molecule agonists, cell-based qHTS assay (AID 1963590). In outline:
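Test agents in DMSO were incubated 3 h at 37 C/5% CO2 with CRE-bla HEK 293T cells seeded 18 h earlier; LiveBLAzer B/G FRET substrate was added and read after 2 h at room temperature.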

A short description of assay [15]: cAMP Responsive Elements (CRE) small molecule antagonists, cell-based qHTS assay (AID 1963591; active = well fitted inhibition curve with a large enough effect in the signal ratio in the repeat runs, not every such curve was filed as active; the % refers to the signal ratio). In a few lines:
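Reporter line CRE-bla HEK 293T in dialyzed-FBS DMEM; cells preincubated 18 h, treated 3 h with compound plus NKH477 (0.25 uM final); LiveBLAzer FRET, 2 h RT.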

The target of assay [16] is Beta-2 adrenergic receptor (Homo sapiens) (UniProt P07550). The assay can be described thus: Adrenergic beta2 receptor (ADRB2) small molecule antagonists, cell-based qHTS assay (AID 1963592). For activity change, negative = inhibition: series mostly up to about 92 µM. Note: nearly all actives have a fitted effect of over 50% in size. Note: potency is the fitted concentration of half-maximal effect. In outline: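 Assay format: CHO-ADRB2 cells, 18-20hr seeding at 37C/5% CO2, then compound plus 1nM isoproterenol agonist mix for 0.5hr RT. Homogeneous time-resolved fluorescence cAMP detection after 1hr, expressed as 665/615 nm ratio.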
Beta-2 adrenergic receptor (Homo sapiens), sequence (P07550 whole entry, looked up): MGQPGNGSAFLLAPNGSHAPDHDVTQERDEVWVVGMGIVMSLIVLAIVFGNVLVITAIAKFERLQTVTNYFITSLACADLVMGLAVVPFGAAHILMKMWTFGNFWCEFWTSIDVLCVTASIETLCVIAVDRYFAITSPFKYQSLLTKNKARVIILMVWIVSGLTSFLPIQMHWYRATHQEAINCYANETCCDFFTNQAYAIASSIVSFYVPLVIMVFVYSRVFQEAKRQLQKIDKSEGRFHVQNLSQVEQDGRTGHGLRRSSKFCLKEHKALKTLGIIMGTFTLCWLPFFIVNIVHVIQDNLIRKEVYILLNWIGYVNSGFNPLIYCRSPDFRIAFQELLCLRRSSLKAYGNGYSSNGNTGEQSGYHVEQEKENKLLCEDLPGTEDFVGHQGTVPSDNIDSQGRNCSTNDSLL

The target in assay [17] is D(2) dopamine receptor (Homo sapiens) (UniProt P14416). The experiment in a line: Dopamine D2 receptor (DRD2) small molecule agonists, cell-based qHTS assay (AID 1963594). Note: nearly all actives have a fitted effect of over 35% in size. In a few lines:
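HEK293 cells stably expressing DRD2 were cultured 24 h at 37 C, then given Ro20-1724 (0.1 mM final) and compounds for 10 min at room temperature. NKH477 (200nM) was then added for 30 min. cAMP was read by HTRF.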

Assay [18] shares this target. The experiment in a line: Dopamine D2 receptor (DRD2) small molecule antagonists, cell-based qHTS assay (AID 1963595; active = well fitted inhibition curve with a large enough effect in the signal ratio in the repeat runs, with a control signal flat; the % refers to the signal ratio). In a few lines:
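HTRF cAMP read-out at 665 and 620 nm emission (340 nm excitation). Antagonist mode: compounds were tested against 12 nM quinpirole in DRD2-HEK293 cells, with 200 nM NKH477 raising cAMP and 0.1 mM Ro20-1724 blocking its breakdown.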

Assay [19] can be described thus: p53 small molecule agonists, cell-based qHTS assay with human liver microsomes: qHTS cell viability counter screen (AID 1963579). Note: nearly all actives have a fitted effect of over 45% in size. In a few lines:
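Cells carrying the p53 response-element beta-lactamase reporter are treated for 16 h at 37 C with test compounds in the presence of human liver microsomes and NADPH (both 0.5 mg/mL final); ATP-based CellTiter-Glo luminescence then reports viability.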

Assay [20] in a line: p53 small molecule agonists, cell-based qHTS assay (AID 1963582; active = well fitted activation curve with a large enough effect in the signal ratio in the repeat runs, not every such curve was filed as active; the % refers to the signal ratio). In a few lines: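 Measured: fluorescence from cleaved LiveBLAzer substrate. System: p53RE-bla cells, 16 h compound treatment at 37 C, 2 h substrate step at room temperature.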
% is set by controls: 0 for no effect and ±100 for the full control effect.

KiSS-1 receptor (Homo sapiens), sequence (Q969F8 whole entry, looked up): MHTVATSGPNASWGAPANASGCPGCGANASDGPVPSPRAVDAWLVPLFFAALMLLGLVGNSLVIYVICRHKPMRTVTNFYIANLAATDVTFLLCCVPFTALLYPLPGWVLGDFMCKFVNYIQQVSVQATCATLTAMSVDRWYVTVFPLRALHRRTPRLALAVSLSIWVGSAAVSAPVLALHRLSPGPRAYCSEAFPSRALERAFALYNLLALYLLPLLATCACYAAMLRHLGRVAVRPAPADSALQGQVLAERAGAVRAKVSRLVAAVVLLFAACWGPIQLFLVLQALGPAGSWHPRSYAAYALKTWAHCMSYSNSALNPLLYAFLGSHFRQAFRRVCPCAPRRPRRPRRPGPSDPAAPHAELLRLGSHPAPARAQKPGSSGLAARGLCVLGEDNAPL
D(2) dopamine receptor (Homo sapiens), sequence (P14416 whole entry, looked up): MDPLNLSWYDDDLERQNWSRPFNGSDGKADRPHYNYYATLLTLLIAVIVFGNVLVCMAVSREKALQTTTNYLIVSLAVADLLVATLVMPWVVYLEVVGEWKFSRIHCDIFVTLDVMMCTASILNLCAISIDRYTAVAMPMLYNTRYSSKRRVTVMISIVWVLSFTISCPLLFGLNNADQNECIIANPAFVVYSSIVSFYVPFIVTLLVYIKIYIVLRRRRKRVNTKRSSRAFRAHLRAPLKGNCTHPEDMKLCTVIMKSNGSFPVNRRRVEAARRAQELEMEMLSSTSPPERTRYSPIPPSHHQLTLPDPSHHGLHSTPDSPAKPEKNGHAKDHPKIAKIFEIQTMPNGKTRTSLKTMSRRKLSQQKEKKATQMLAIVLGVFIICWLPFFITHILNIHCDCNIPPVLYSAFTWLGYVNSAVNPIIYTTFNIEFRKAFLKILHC

As for `CN(C)Cc1cc(CN(C)C)c(O)c(CN(C)C)c1`, the Potency entry in [1], in [2], in assay [3], in assay [4], in [5] and in assay [6] was “inactive” each time. Besides, the Potency result in [7], in assay [8], in assay [9], in assay [10], in assay [11] and in assay [12] was “inactive” in each case. In addition, the Potency entry in assay [13], in assay [14], in assay [15], in assay [16], in [17] and in [18] was “inactive” in each case.

Regarding `CCCCCCCCCCC=CC1CC(=O)OC1=O` (stereo not given), the Potency result in assay [1], in [2], in [3], in [4], in assay [5] and in [6] was “inactive” each time. The Potency entry in [7], in assay [8], in assay [9], in assay [10], in assay [11] and in [12] was “inactive” in each case. The Potency entry in assay [14], in assay [15], in assay [16], in assay [17] and in assay [18] was “inactive” in each case.

Consider `O=[Se](O)O`, for which the Potency result in [1], in assay [3], in [4], in assay [5], in assay [6] and in assay [7] was “inactive” each time. The Potency result in [9], in assay [12], in [13], in [16], in assay [17] and in assay [18] was “inactive” throughout. Also, the Potency result in assay [2] was “inactive and 5.23 µM (active)”; in assay [11], 19.5 µM (active). Moreover, the activity change, negative = cytotoxicity in assay [19] is -2.48% [at 13.5 µM] (inactive). In addition, the activity, negative = inhibition in [10] was 3.34% [at 12.7 µM] (inactive). Moreover, in assay [11], the activation was -0.26% [at 15.9 µM] (inactive). For the same compound, the activity change, negative = inhibition in assay [15] was 2.98% [at 18.9 µM] (inactive).

Regarding `CC1=C(C)S(=O)(=O)CCS1(=O)=O`, the Potency result in [1], in assay [3], in [4], in [5], in assay [6] and in assay [19] was “inactive” each time. Besides, the Potency entry in [8], in [9], in [20], in assay [10], in [11] and in assay [12] was “inactive” throughout. Also, the Potency result in assay [13], in assay [14], in assay [15], in assay [17] and in [18] was “inactive” in each case. The Potency is 6.73 µM (active) and 8.63 µM (active) in assay [2]; “inactive and 13.7 µM (active)” in [16].

`Cc1ccc([N+](=O)[O-])cc1S(=O)(=O)O`: the Potency entry in assay [1], in [2], in assay [3], in assay [4], in assay [5] and in [6] was “inactive” each time. The Potency result in assay [7], in assay [8], in [9], in assay [20], in [10] and in assay [11] was “inactive” throughout. The Potency entry in assay [12], in assay [13], in assay [14], in [15], in [16] and in assay [17] was “inactive” in each case. For the same compound, the Potency result in [18] was “inactive”.

`C[C@](N)(Cc1ccc(O)c(O)c1)C(=O)O`: the Potency entry in assay [1], in [2], in [3], in [4], in assay [5] and in assay [6] was “inactive” each time. For the same compound, the Potency entry in assay [7], in assay [8], in assay [9], in assay [20], in [14] and in assay [15] was “inactive” each time. The Potency entry in assay [16], in assay [17] and in assay [18] was “inactive” in each case.

In the case of `NC(=O)NC1NC(=O)NC1=O` (stereo not given), the Potency entry in assay [1], in assay [2], in assay [3], in assay [4], in [5] and in [6] was “inactive” each time. Also, the Potency result in [19], in [8], in [9], in assay [20], in [10] and in assay [11] was “inactive” throughout. Further, the Potency entry in assay [12], in [13], in [14], in assay [15], in assay [16] and in [17] was “inactive” throughout. For the same compound, the Potency result in [18] is “inactive”.
